# Test results taken from the supplement of paper PMC8728848.
# Many of the other results were omitted from the sample, so the strongest signals are more common in it than they were.
# B1: OS9-MRH (Homo sapiens), Q13438 (protein)
# chain: IPELLSPMRDAPCLLKTKDWWTYEFCYGRHIQQYHMEDSEIKGEVLYLGYYQSAFDWDDETAKASKQHRLKRYHSQTYGNGSKCDLNGRPREAEVRFLCDEGAGISGDYIDRVDEPLSCSYVLTIRTPRLCPHPLLRPPPSAAPQAI
# How the values were obtained:
# Assay in all cases: glycan array binding signal (z-score within array); higher = stronger binding
# Conditions in all cases: glycan notation: IUPAC condensed, linker removed
# [1] = molecular target: Fuc(a1-2)Gal(b1-3)GlcNAc6S
# How it was run: (§1)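 Glycan array binding is given as a within-array Z-score, which can be read as non-binding when negative. The arrays, 3228 of them, came from the Consortium for Functional Glycomics database and were retained only where the protein sequence was available. Z-scores were averaged across arrays of the same protein sequence at different concentrations or buffers and across linkers.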
# [2] = molecular target: Fuc(a1-2)Gal(b1-3)[Fuc(a1-4)]GlcNAc
# How it was run: as §1
# [3] = molecular target: Fuc(a1-2)Gal(b1-3)[Fuc(a1-4)]GlcNAc(b1-2)Man(a1-3)[Fuc(a1-2)Gal(b1-3)[Fuc(a1-4)]GlcNAc(b1-2)Man(a1-6)]Man(b1-4)GlcNAc(b1-4)[Fuc(a1-6)]GlcNAc(b1-4)[Fuc(a1-6)]GlcNAc
# How it was run: as §1
# [4] = molecular target: Fuc(a1-2)Gal(b1-3)[Fuc(a1-4)]GlcNAc(b1-3)[Fuc(a1-3)[Gal(b1-4)]GlcNAc(b1-6)]Gal(b1-4)Glc
# How it was run: as §1
# [5] = molecular target: Fuc(a1-2)Gal(b1-4)GlcNAc6S
# How it was run: as §1
# [6] = molecular target: Fuc(a1-2)[GalNAc(a1-3)]Gal(b1-3)GlcNAc(b1-2)Man(a1-3)[Fuc(a1-2)[GalNAc(a1-3)]Gal(b1-3)GlcNAc(b1-2)Man(a1-6)]Man(b1-4)GlcNAc(b1-4)[Fuc(a1-6)]GlcNAc
# How it was run: as §1
# [7] = molecular target: Fuc(a1-3)[Gal(b1-4)]Glc6S
# How it was run: as §1
# [8] = molecular target: Fuc(a1-3)[Gal(b1-4)]GlcNAc(b1-3)Gal(b1-4)[Fuc(a1-3)]GlcNAc(b1-3)Gal(b1-4)[Fuc(a1-3)]GlcNAc
# How it was run: as §1
# [9] = molecular target: Fuc(a1-3)[GalNAc(b1-4)]GlcNAc
# How it was run: as §1
# [10] = molecular target: Gal(a1-3)Gal(b1-4)GlcNAc(b1-6)GalNAc
# How it was run: as §1
# [11] = molecular target: Gal(a1-4)Gal(b1-4)GlcNAc(b1-3)Gal(b1-4)Glc
# How it was run: as §1
# [12] = molecular target: Gal(b1-3)GalNAc(b1-3)Gal(a1-4)Gal(b1-4)Glc
# How it was run: as §1
# [13] = molecular target: Gal(b1-3)GlcNAc(b1-2)Man(a1-3)[GlcNAc(b1-4)][Gal(b1-3)GlcNAc(b1-2)Man(a1-6)]Man(b1-4)GlcNAc(b1-4)GlcNAc
# How it was run: as §1
# [14] = molecular target: Gal(b1-3)GlcNAc(b1-3)Gal(b1-4)GlcNAc
# How it was run: as §1
# [15] = molecular target: Gal(b1-3)GlcNAc(b1-3)Gal(b1-4)GlcNAc(b1-2)Man(a1-3)[Gal(b1-3)GlcNAc(b1-3)Gal(b1-4)GlcNAc(b1-2)Man(a1-6)]Man(b1-4)GlcNAc(b1-4)GlcNAc
# How it was run: as §1
# Gal(b1-3)GlcNAc6S = molecular target: Gal(b1-3)GlcNAc6S
# How it was run: as §1
# [16] = molecular target: Gal(b1-4)GlcNAc(b1-2)Man(a1-6)Man(b1-4)GlcNAc(b1-4)GlcNAc
# How it was run: as §1
# [17] = molecular target: Gal(b1-4)GlcNAc(b1-2)Man(a1-6)[Man(a1-3)]Man(b1-4)GlcNAc(b1-4)GlcNAc
# How it was run: as §1
# [18] = molecular target: Gal(b1-4)GlcNAc(b1-3)Gal(b1-4)GlcNAc(b1-2)[Gal(b1-4)GlcNAc(b1-3)Gal(b1-4)GlcNAc(b1-6)]Man(a1-6)[Gal(b1-4)GlcNAc(b1-3)Gal(b1-4)GlcNAc(b1-2)Man(a1-3)]Man(b1-4)GlcNAc(b1-4)[Fuc(a1-6)]GlcNAc
# How it was run: as §1
# [19] = molecular target: Gal(b1-4)GlcNAc(b1-3)Gal(b1-4)GlcNAc(b1-3)Gal(b1-4)GlcNAc(b1-2)Man(a1-3)[Gal(b1-4)GlcNAc(b1-3)Gal(b1-4)GlcNAc(b1-3)Gal(b1-4)GlcNAc(b1-2)Man(a1-6)]Man(b1-4)GlcNAc(b1-4)GlcNAc
# How it was run: as §1
# [20] = molecular target: Gal(b1-4)GlcNAc(b1-3)Gal(b1-4)GlcNAc(b1-3)Gal(b1-4)GlcNAc(b1-3)Gal(b1-4)GlcNAc(b1-2)Man(a1-3)[Gal(b1-4)GlcNAc(b1-3)Gal(b1-4)GlcNAc(b1-3)Gal(b1-4)GlcNAc(b1-3)Gal(b1-4)GlcNAc(b1-2)Man(a1-6)]Man(b1-4)GlcNAc(b1-4)[Fuc(a1-6)]GlcNAc
# How it was run: as §1
# [21] = molecular target: Gal(b1-4)GlcNAc(b1-3)Gal(b1-4)GlcNAc(b1-3)Gal(b1-4)GlcNAc(b1-3)Gal(b1-4)GlcNAc(b1-2)[Gal(b1-4)GlcNAc(b1-3)Gal(b1-4)GlcNAc(b1-3)Gal(b1-4)GlcNAc(b1-3)Gal(b1-4)GlcNAc(b1-6)]Man(a1-6)[Gal(b1-4)GlcNAc(b1-3)Gal(b1-4)GlcNAc(b1-3)Gal(b1-4)GlcNAc(b1-3)Gal(b1-4)GlcNAc(b1-2)Man(a1-3)]Man(b1-4)GlcNAc(b1-4)[Fuc(a1-6)]GlcNAc
# How it was run: as §1
binder,measurement,setting,value
B1,glycan array binding signal (z-score),[1],3.15
same,glycan array binding signal (z-score),[2],-1.22
same,glycan array binding signal (z-score),[3],0.415
same,glycan array binding signal (z-score),[4],0.3
same,glycan array binding signal (z-score),[5],2.76
same,glycan array binding signal (z-score),[6],0.172
same,glycan array binding signal (z-score),[7],-1.74
same,glycan array binding signal (z-score),[8],2.81
same,glycan array binding signal (z-score),[9],-0.024
same,glycan array binding signal (z-score),[10],0.493
same,glycan array binding signal (z-score),[11],-0.569
same,glycan array binding signal (z-score),[12],2.47
same,glycan array binding signal (z-score),[13],2.02
same,glycan array binding signal (z-score),[14],-0.137
same,glycan array binding signal (z-score),[15],2.4
same,glycan array binding signal (z-score),Gal(b1-3)GlcNAc6S,-0.326
same,glycan array binding signal (z-score),[16],2.22
same,glycan array binding signal (z-score),[17],1.24
same,glycan array binding signal (z-score),[18],2.17
same,glycan array binding signal (z-score),[19],0.47
same,glycan array binding signal (z-score),[20],-0.755
same,glycan array binding signal (z-score),[21],1.51
